{"source": "PubChem BioAssay (Tox21)", "note": "Inconclusive results are not listed. Unmarked numbers belong to inactive results. The call rests on the fitted dose curve; in most records, active means well fitted activation curve with a large enough effect in the repeat runs; inconclusive means weak or mixed curves; inactive means flat fitted curve, though single readings scatter. On the % scale 0 is the no-effect control and ±100 the full control effect."}
{"assay": "A CellTox Green Cytotoxicity Assay to monitor cytotoxicity in HepG2 cells - 8 hour (AID 1224890); further: nearly all actives have a fitted effect of over 45% in size", "conditions": "CellTox Green fluorescence; series mostly up to 76.8 µM; cytotoxicity increase: at the top concentration", "description": "National Center for Advancing Translational Sciences [NCATS]\nNIH Chemical Genomics Center [NCGC]\nU.S. Environmental Protection Agency [EPA]\nNational Institutes of Environmental Health Sciences [NIEHS]\nNational Toxicology Program [NTP]\nCell-based models are critical for drug discovery. Determining the natural cytotoxic effects resulting from test compounds is an essential research activity. A CellTox Green Cytotoxicity Assay to monitor cytotoxicity in real time of continues cell culture during 40 hours of the compound treatment was used to screen Tox21 10K library compounds in HepG2 cells. CellTox Green Cytotoxicity Assay is a nonlytic, homogeneous, biofluorescent method to measure cytotoxicity in cell culture after experimental manipulation. The assay system uses a proprietary asymmetric cyanine dye that is excluded from viable cells but preferentially stains the dead cell's DNA. […] Viable cells produce no appreciable increases in fluorescence. Therefore, the fluorescence signal produced by the binding interaction with dead cell DNA is proportional to cytotoxicity.\nThe mixture of HepG2 cell suspension and reagents were dispensed at 600cells/6 ul/well in 1536-well tissue culture treated black solid bottom plates using a Multidrop dispenser. After the assay plates were incubated at a 37 C/5% CO2 incubator for 5 hours, 23 nL of compounds dissolved in DMSO, positive and negative controls was transferred to the assay plate by a pintool work station. The plates were incubated at 37 C for 40 hours. The fluorescence intensity were measured at 0h, 8h, 16h, 24h, 32h and 40h time points using ViewLux plate reader during compound treatment."}
{"compound": "COc1cc(C=O)ccc1OC(=O)C(C)C", "cytotoxicity increase": "-0.194%"}
{"compound": "O=C(O)Cc1cccc(-c2cc(CCCCCCc3ccc(O[C@H]4O[C@H](CO)[C@@H](O)[C@H](O)[C@@H]4O)c(-c4cccc(CC(=O)O)c4)c3)ccc2O[C@H]2O[C@H](CO)[C@@H](O)[C@H](O)[C@@H]2O)c1", "cytotoxicity increase": "23.5% [at 0.29 µM]"}
{"compound": "O=C(Nc1cccc(C2=NCCN2)c1)Nc1cccc(C2=NCCN2)c1", "cytotoxicity increase": "-10.2% [at 15.8 µM]"}
{"compound": "COc1cc2c3cc1Oc1cc(ccc1O)C[C@@H]1c4c(cc(OC)c(O)c4Oc4ccc(cc4)C[C@@H]3N(C)CC2)CC[N+]1(C)C", "cytotoxicity increase": "-11.1% [at 35.3 µM]"}
{"compound": "OCCCCCCCl", "cytotoxicity increase": "7.83%"}
{"compound": "CCCCC(CC)C(=O)OC(C)C", "note": "(stereo not given)", "cytotoxicity increase": "-10.4%"}
{"compound": "CC(C)CCC(=O)CCC(C)C", "cytotoxicity increase": "-7.36%"}
{"compound": "CCOC(=O)CCc1ccccc1", "cytotoxicity increase": "15.9%"}
{"compound": "CC(C)=CC(C)(C)C", "cytotoxicity increase": "-4.92%"}
{"compound": "O=C(c1ccc2c(c1)C(=O)OC2=O)c1ccc2c(c1)C(=O)OC2=O", "cytotoxicity increase": "2.99%"}
{"compound": "N#CCCOCCOCCC#N", "cytotoxicity increase": "-2.03%"}
{"compound": "CO[Si](CCCCl)(OC)OC", "cytotoxicity increase": "4.8%"}
{"compound": "CC1CCC(C(C)(C)S)C(=O)C1", "note": "(stereo not given)", "cytotoxicity increase": "-6.51%"}
{"compound": "O=C(O)/C=C/c1ccccc1", "cytotoxicity increase": "-5.36%"}
{"compound": "C[N+](C)(C)CC(O)CCl", "note": "(stereo not given)", "cytotoxicity increase": "-13.3%"}
{"compound": "O=[Si]=O", "cytotoxicity increase": "-15.2%"}
{"compound": "CCC(C)(C)C1CCC(=O)CC1", "cytotoxicity increase": "-1.07%"}
{"compound": "CCCCCCCC/C=C\\CCCCCCCC(=O)OC[C@@H](O)[C@H]1OC[C@H](O)[C@H]1O", "cytotoxicity increase": "-4.01%"}
{"compound": "CC(C)(C)c1ccc(C=O)cc1", "cytotoxicity increase": "2.75%"}
{"compound": "CC(=O)OC(C)(C)Cc1ccccc1", "cytotoxicity increase": "-3.09%"}
{"compound": "CCC(CO)CO", "cytotoxicity increase": "-10.9%"}
{"compound": "CCOC(=O)CC#N", "cytotoxicity increase": "-2.21%"}
{"compound": "CCN(Cc1cccc(S(=O)(=O)O)c1)c1ccccc1", "cytotoxicity increase": "-2.77%"}
{"compound": "Cc1c(C(C)C)c(=O)n(-c2ccccc2)n1C", "cytotoxicity increase": "7.1% [at 35.3 µM]"}
{"compound": "C1=C\\CC/C=C\\CC/1", "cytotoxicity increase": "5.33%"}
{"compound": "O=C(O)C(=O)Nc1cccc(-c2nn[nH]n2)c1", "cytotoxicity increase": "-10.1% [at 35.3 µM]"}
{"compound": "CCCC(C)CC", "note": "(stereo not given)", "cytotoxicity increase": "-0.166%"}
{"compound": "c1ccc(CNc2ncnc3nc[nH]c23)cc1", "cytotoxicity increase": "-3.73%"}
{"compound": "Cc1nc([N+](=O)[O-])cn1-c1ccc([N+](=O)[O-])cc1", "cytotoxicity increase": "0.719% [at 35.3 µM]"}
{"compound": "CC(C)COC(=O)/C=C/c1ccccc1", "cytotoxicity increase": "29.4%"}
{"compound": "NCCc1ccn[nH]1", "cytotoxicity increase": "-3.41% [at 35.3 µM]"}
{"compound": "C=COCCOCCOC=C", "cytotoxicity increase": "-0.948%"}
{"compound": "NS(=O)(=O)c1ccccc1OC(F)(F)F", "cytotoxicity increase": "-8.52%"}
{"compound": "CCCCCCCC[Si](OCC)(OCC)OCC", "cytotoxicity increase": "-0.856%"}
{"compound": "CCNC(=O)/C=C/c1cccc(Br)c1", "cytotoxicity increase": "0.107% [at 35.3 µM]"}
{"compound": "Cc1nc(C)nc(N2C[C@@H](C)N(c3ccnc([C@@H](C)O)n3)[C@@H](C)C2)n1", "cytotoxicity increase": "0.692% [at 35.3 µM]"}
{"compound": "O=S1(=O)CCCC1", "cytotoxicity increase": "0.665%"}
{"compound": "OC(CCN1CCCCC1)(c1ccccc1)c1ccccc1", "cytotoxicity increase": "-9.79% [at 35.3 µM]"}
{"compound": "O=C(O)c1ccc(OCCN2CCCCC2)cc1", "cytotoxicity increase": "-4.78% [at 35.3 µM]"}
{"compound": "NS(=O)(=O)c1ccc(Cl)c(S(N)(=O)=O)c1", "cytotoxicity increase": "-5.52% [at 35.3 µM]"}
